Assay [1] is described as follows: growth inhibition of DIPG glioma cells, dose response, cell-based, SU-DIPG-XVII, MIPE5.0, CellTiter-Glo, qHTS (AID 1347060; cut-off not given, nearly all actives have AC50 up to about 26 µM;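 on AC50: cells exposed to compound for 48 hours before viability readout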). The note with it: SU-DIPG-XVII viability, CellTiter-Glo ATP luminescence. Background: ATP-based viability assays read luminescence as a measure of living cells.
Assay [2] in a line: growth inhibition of DIPG glioma cells, dose response, cell-based, SU-DIPG-XIII, MIPE5.0, CellTiter-Glo, qHTS (AID 1347064; cut-off not given, nearly all actives have AC50 up to about 23 µM;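 on AC50: cells exposed to compound for 48 hours before the viability read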). The note with it: SU-DIPG-XIII viability, CellTiter-Glo ATP luminescence.
A short description of assay [3]: viability loss in pontine glioma line – cell-based, SU-DIPG-XXV, MIPE5.0, CellTiter-Glo, qHTS, dose response (AID 1347065; cut-off not given, nearly all actives have AC50 up to about 26 µM;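 further: cells exposed to compound for 48 hours before ATP readout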). As to conditions: CellTiter-Glo ATP luminescence.
Assay [4] in a line: SU-DIPG-XXV glioma cell viability, MIPE5.0 library, qHTS (AID 1347068; cut-off not given, nearly all actives have IC50 up to about 30 µM;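 on IC50: cells exposed to compound for 48 hours before viability readout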).
The nature of assay [5]: growth inhibition of DIPG glioma cells, dose response, cell-based, SU-DIPG-XIII, MIPE4.0, CellTiter-Glo, qHTS (AID 1347061; cut-off not given, nearly all actives have AC50 up to about 37 µM;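 further: cells exposed to compound for 48 hours before readout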). The note with it: SU-DIPG-XIII viability, CellTiter-Glo ATP luminescence.
The nature of assay [6]: growth inhibition of DIPG glioma cells, dose response, cell-based, JHH-DIPG-1, MIPE4.0, CellTiter-Glo, qHTS (AID 1347062; cut-off not given, nearly all actives have AC50 up to about 27 µM;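 on AC50: cells exposed to compound for two days before readout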). As to conditions: JHH-DIPG-1 viability, CellTiter-Glo ATP luminescence.
Assay [7] in a line: growth inhibition of DIPG glioma cells, dose response, cell-based, SU-DIPG-IV, MIPE4.0, CellTiter-Glo, qHTS (AID 1347063; cut-off not given, nearly all actives have AC50 up to about 30 µM;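 further: compound exposure lasted 48 hours before the viability readout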). The note with it: SU-DIPG-IV viability, CellTiter-Glo ATP luminescence.
Assay [8] is described as follows: SU-DIPG-VI glioma cell viability, MIPE4.0 library, CellTiter-Glo luminescence, qHTS (AID 1347066; cut-off not given, nearly all actives have AC50 up to about 30 µM;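 further: cells exposed to compound for 48 hours before readout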). As to conditions: CellTiter-Glo ATP luminescence.
Assay [9] is described as follows: JHH-DIPG-1 glioma cell viability, MIPE5.0 library, CellTiter-Glo luminescence, qHTS (AID 1347067; cut-off not given, nearly all actives have AC50 up to about 26 µM;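 further: cells exposed to compound for 48 hours before readout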). The note with it: JHH-DIPG-1 glioma viability, CellTiter-Glo ATP luminescence.
The nature of assay [10]: sensitizers of A549 cells to miR-34 induction, primary screen, imaging, A549 dox-inducible miR-34, nuclei and caspase counts (AID 1347080;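 active means compounds whose cell count with miR-34 switched on is under 0.7 times the count with it off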). The note with it: A549 miR-34 inducible, Hoechst nuclei count, 48 h.
Assay [11] in a line: modifiers of HSF1 nuclear foci, imaging, Selleck Cancer Library (AID 1347162; in the data active means plate-normalised HSF1 focus index below about 0.46). The note with it: human cells, at 10 µM; SSMD: measured here: HSF1 foci SSMD mean; cell count: measured here: cell number; plate-normalised HSF1 focus index: stronger effect = lower value.
Assay [12] can be described thus: survival rescue of mitochondrial mutant cells in low glucose, primary screen, MELAS cybrids, Rieske KO mouse fibroblasts, CellTiter-Glo (AID 1508586;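 active means mean z-score across replicates of 1.96 or higher in either the MELAS or the Rieske mutant cell line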;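 further: z relative to plate mean and SD of compound and empty wells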).
The nature of assay [13]: ovarian cancer cell viability with rucaparib, profiling panel, oncology-focused library, rucaparib conditional (AID 1508598). The note with it: patient-derived ovarian cancer cells, CellTiter-Glo viability, 144 h, stronger effect = lower value.

Inconclusive results are not listed. Some structures have more than one record in an assay (separate samples or runs), and their calls can disagree. Calls of active or inactive are those of the source.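 How the source made its calls, unless noted: active means normalized viability below 100% at a tested concentration; inactive means the rest.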

Broadly, the AC50 is the concentration at which the activity in the assay is half-maximal. By IC50 is commonly meant the midpoint of a concentration-inhibition curve. Usually viability stands for a read-out of living cells in per cent, often relative to untreated cells.

On to `Cc1cc(C)c(CNC(=O)c2cc(-c3ccc(N4CCN(C)CC4)nc3)cc3c2c(C)cn3C(C)C)c(=O)[nH]1`, for which the AC50 in assay [1] is 20900 nM (active); in assay [3], 26300 nM (active). In addition, the molecule was called inactive in assay [1], in assay [2] and in assay [4].
Consider `C=C(C)[C@@H]1CC[C@]2(C)CC[C@]3(C)[C@H](CC[C@@H]4[C@@]5(C)CC[C@H](O)C(C)(C)[C@@H]5CC[C@]43C)[C@@H]12`, for which the molecule was classed as inactive in assay [1], in assay [5], in assay [6], in assay [7], in [2] and in assay [3]. For the same molecule, the result in assay [8], in assay [9] and in [4] was inactive.
As to `N#CNC(=NCCCCCCOc1ccc(Cl)cc1)Nc1ccncc1`, the AC50 in assay [1] is 29.5 nM (active); in assay [5], 4.69 nM (active); in assay [6] it was 1.32 nM (active); in assay [7], 4.69 nM (active); in [2], 8.33 nM (active); in [3] it was 13.2 nM (active). In addition, the concentration at half-maximal activity (AC50) in assay [8] was 5.26 nM (active); in assay [9], 14.8 nM (active).
`C=CC(=O)Nc1cccc(Oc2nc(Nc3ccc(N4CCN(C)CC4)cc3OC)ncc2Cl)c1`: the AC50 is 3320 nM (active) in assay [1]; 20900 nM (active) in [6]; 14800 nM (active) in assay [7]; 6610 nM (active) in [2]; 4170 nM (active) in [3]; 16600 nM (active) in assay [8]. The AC50 in assay [9] is 8330 nM (active). Further, in [5], the call was inactive. Also, in assay [4], the IC50 is 2630 nM (active). Further, the fold change was 0.841 (inactive) in assay [10] (stronger effect = lower value, cell number ratio, induced over uninduced) and 0.924 in [10] (measured here: relative caspase fold change +Dox/-Dox). Moreover, the cell count was found to be 4420 in [10] (measured here: total cells with miR-34 induction, stronger effect = lower value); 5250 in assay [10] (measured here: total cells without miR-34 induction); 5190 in assay [11]. This molecule displayed an SSMD in assay [11] of -3.65. In addition, the plate-normalised HSF1 focus index in [11] is 0.843 (inactive). In addition, the z-score is -0.337 (inactive) in assay [12] (MELAS cybrid survival, CellTiter-Glo 48 h, stronger effect = higher value) and 0.584 in assay [12] (Rieske KO mouse fibroblast survival, CellTiter-Glo 72 h). Moreover, the viability in assay [13] (at 0.000305 µM, OCI-C5x cells, with rucaparib 10 µM, 100% = cells with rucaparib alone) was 115% (inactive); in assay [13] (at 0.000305 µM, OCI-C5x cells, without rucaparib) it was 104% (inactive); in assay [13] (at 0.000305 µM, OCI-P5x cells, with rucaparib 20 µM, 100% = cells with rucaparib alone), 114% (inactive); in assay [13] (at 0.000305 µM, OCI-P5x cells, without rucaparib) it was 112% (inactive); in assay [13] (at 0.00122 µM, OCI-C5x cells, with rucaparib 10 µM, 100% = cells with rucaparib alone) it was 117% (inactive); in [13] (at 0.00122 µM, OCI-C5x cells, without rucaparib), 120% (inactive). Also, the viability in [13] (at 0.00122 µM, OCI-P5x cells, with rucaparib 20 µM, 100% = cells with rucaparib alone) was 108% (inactive); in assay [13] (at 0.00122 µM, OCI-P5x cells, without rucaparib) it was 114% (inactive); in assay [13] (at 0.00488 µM, OCI-C5x cells, with rucaparib 10 µM, 100% = cells with rucaparib alone), 107% (inactive); in assay [13] (at 0.00488 µM, OCI-C5x cells, without rucaparib) it was 118% (inactive); in [13] (at 0.00488 µM, OCI-P5x cells, with rucaparib 20 µM, 100% = cells with rucaparib alone), 119% (inactive); in [13] (at 0.00488 µM, OCI-P5x cells, without rucaparib), 118% (inactive). Further, the viability in assay [13] (at 0.0195 µM, OCI-C5x cells, with rucaparib 10 µM, 100% = cells with rucaparib alone) is 115% (inactive); in assay [13] (at 0.0195 µM, OCI-C5x cells, without rucaparib) it was 112% (inactive); in assay [13] (at 0.0195 µM, OCI-P5x cells, with rucaparib 20 µM, 100% = cells with rucaparib alone), 108% (inactive); in [13] (at 0.0195 µM, OCI-P5x cells, without rucaparib), 118% (inactive); in assay [13] (at 0.0781 µM, OCI-C5x cells, with rucaparib 10 µM, 100% = cells with rucaparib alone), 119% (inactive); in [13] (at 0.0781 µM, OCI-C5x cells, without rucaparib) it was 116% (inactive). The viability was 115% (inactive) in assay [13] (at 0.0781 µM, OCI-P5x cells, with rucaparib 20 µM, 100% = cells with rucaparib alone); 115% (inactive) in assay [13] (at 0.0781 µM, OCI-P5x cells, without rucaparib); 115% (inactive) in assay [13] (at 0.313 µM, OCI-C5x cells, with rucaparib 10 µM, 100% = cells with rucaparib alone); 120% (inactive) in assay [13] (at 0.313 µM, OCI-C5x cells, without rucaparib); 119% (inactive) in assay [13] (at 0.313 µM, OCI-P5x cells, with rucaparib 20 µM, 100% = cells with rucaparib alone); 118% (inactive) in [13] (at 0.313 µM, OCI-P5x cells, without rucaparib). Besides, the viability in [13] (at 1.25 µM, OCI-C5x cells, with rucaparib 10 µM, 100% = cells with rucaparib alone) is 106% (inactive); in [13] (at 1.25 µM, OCI-C5x cells, without rucaparib), 45.1% (active); in [13] (at 1.25 µM, OCI-P5x cells, with rucaparib 20 µM, 100% = cells with rucaparib alone) it was 108% (inactive); in assay [13] (at 1.25 µM, OCI-P5x cells, without rucaparib) it was 94.6% (active); in assay [13] (at 5 µM, OCI-C5x cells, with rucaparib 10 µM, 100% = cells with rucaparib alone), 91.6% (active); in assay [13] (at 5 µM, OCI-C5x cells, without rucaparib), 115% (inactive). For the same molecule, the viability is 104% (inactive) in assay [13] (at 5 µM, OCI-P5x cells, with rucaparib 20 µM, 100% = cells with rucaparib alone) and 67.9% (active) in [13] (at 5 µM, OCI-P5x cells, without rucaparib).

Source of the values: PubChem BioAssay.
